Reference: PubChem BioAssay (NCI)
Compounds without any hit were thinned out: in the full panel of roughly 83,000, 20% have a hit.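 Each cell line was grown in a 96-well plate and treated with one concentration of compound for 48 hours. Values below 10 were considered active.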 The source made the active and inactive calls.

What follows are compounds tested on SNB-19 CNS (assay: NCI-60 one-dose screen, 48 h (100 = growth as untreated, 0 = no growth, -100 = all killed)). Settings: 10 µM unless noted.
For `Cn1cc(-c2csc(-c3c[nH]c4ncccc34)n2)c2cc(F)cnc21`, the growth was 89% (inactive).
In the case of `O=C(C(=O)N1CCOCC1)c1ccc(OC2OC(CO)C(O)C(O)C2O)cc1` (centres undefined), the growth was 102% (inactive).
For `ClC1C2CC(c3ccccc32)C1Cl` (centres undefined), the growth was 104% (inactive).
`CN(C)c1nc(N)nc(Cn2c(-c3nonc3N)nc3ccccc32)n1` was tested, and the growth was 91.8% (inactive).
`Cc1nn(-c2ccc(Cl)cc2)c2nc3c(nc12)c(=O)oc1ccccc13` was tested, and the growth was 100% (inactive).
In the case of `Cn1cc(-c2nc(-c3c[nH]c4ncc(F)cc34)cs2)c2cccnc21`, the growth was 108% (inactive).
With `Cc1ccc(C(O)C2=CC(=O)c3ccccc3C2=O)cc1` (centres undefined) the growth was 102% (inactive).
In the case of `NC(N)=N/N=C(/c1ccccc1)c1ccc(Cl)cc1`, the growth was 63.8% (inactive).
For `O=C(C(=O)N1CCCCC1)c1ccc(OC2OC(CO)C(O)C(O)C2O)cc1` (centres undefined), the growth was 96.8% (inactive).
In the case of `COc1cc2c(cc1OC)C1CCN3C(=O)CCC3N1CC2` (centres undefined), the growth was 111% (inactive).
`NNC(=O)C1CC2c3ccccc3C1c1ccccc12` (centres undefined) was tested, and the growth was 107% (inactive).
For `Nc1nc(Cl)c2[nH]cnc2n1`, the growth was 92.9% (inactive).
In the case of `O=C(Nc1ccccc1Cl)c1cnc2ccc(C3CCNCC3)cn12`, the growth was 84.6% (inactive).
For `CC(C)[C@]12O[C@H]1[C@@H]1O[C@]13[C@]1(O[C@H]1C[C@H]1C4=C(CC[C@@]13C)C(=O)OC4)[C@@H]2OC(=O)CN(C)C`, the growth was 23% (inactive).
With `O=NC1CC=CCC1c1ccccc1` (centres undefined) the growth was 109% (inactive).
`O=C1C2C3C=CC(O3)C2C(=O)N1Nc1ccccc1` (centres undefined) was tested, and the growth was 111% (inactive).
`COc1ccc(-c2c3c(nn2-c2ccc(N)cc2)CCc2cnoc2-3)cc1OC` was tested, and the growth was 90.3% (inactive).
For `Cn1c(N)c(N=O)c(=O)[nH]c1=O`, the growth was 105% (inactive).
For `O=C(CSCC(=O)N/N=C/c1ccccc1O)N/N=C\c1ccccc1O`, the growth was 31.2% (inactive).
For `Oc1ccc(Cc2ccc(O)c(C3CC(c4ccc(Cl)cc4)=NN3)c2)cc1C1CC(c2ccc(Cl)cc2)=NN1` (centres undefined), the growth was 29.4% (inactive).
With `CSc1nc2c(c(=O)n1C)C(c1ccccc1)C1=C(N2)/C(=C/c2ccccc2)CCC1` (centres undefined) the growth was 66.1% (inactive).
For `CC(C)[C@H]1CC[C@H]2[C@@H](CC[C@H]3[C@](C)(CN)CCC[C@]23C)C1`, the growth was 98.1% (inactive).
`COc1ccc(OC)c(/C=C/c2nc(=S)n(-c3ccc(Cl)cc3)[nH]2)c1` was tested, and the growth was 51.2% (inactive).
For `CC1SC(c2c(Cl)cccc2Cl)N(NC(=O)c2[nH]c3ccc(F)cc3c2-c2ccccc2)C1=O` (centres undefined), the growth was 37.4% (inactive).
In the case of `COc1ccc(COC(C)=O)cc1`, the growth was 114% (inactive).
With `Clc1ccc(-n2cnc3c(Cl)ncnc32)cc1Cl` the growth was 91.5% (inactive).
For `COc1ccc2[nH]cc(/C=C3/C(=O)Nc4ccc(F)cc43)c2c1`, the growth was 88.2% (inactive).
With `O=C(CSc1nc2c(n1Nc1ccccc1)-c1ccccc1SC2)Nc1nc(-c2ccc(Cl)cc2)cs1` the growth was 80.5% (inactive).
`COc1cc(C2NC(c3ccc(Cl)cc3)C(C)C(=NC(=O)c3cnccn3)C2C)cc(OC)c1OC` (centres undefined) was tested, and the growth was 86.7% (inactive).
For `O=C(c1ccccc1)c1ccccc1Cl`, the growth was 97.1% (inactive).
With `Nc1nonc1-c1nc2ccccc2n1CC(=O)Nc1ccc2c(c1)COC2=O` the growth was 87.6% (inactive).
`COc1ccc(/C=C(\C#N)c2ccccc2)cc1` was tested, and the growth was 80.8% (inactive).
For `Cn1cc(-c2csc(-c3cn(C)c4ncccc34)n2)c2cc(Br)cnc21`, the growth was 98.5% (inactive).
For `CC(c1cc(Cl)ccc1O)c1cc(Cl)ccc1O`, the growth was 68.5% (inactive).
`O=C1c2nsnc2C(=O)c2c(F)c(F)c(F)c(F)c21` was tested, and the growth was -86.8% (active).
`CCOC(=O)/C(=C/c1ccccc1)C(=O)c1ccccc1` was tested, and the growth was 85.4% (inactive).
`COc1ccc(C2=NNC(c3cc(Cc4ccc(O)c(C5CC(c6ccc(OC)cc6)=NN5)c4)ccc3O)C2)cc1` (centres undefined) was tested, and the growth was 48.2% (inactive).

Each compound was assayed on U251 CNS in the same assay as above. Settings: 10 µM unless noted.
With `Cn1cc(-c2csc(-c3c[nH]c4ncccc34)n2)c2cc(F)cnc21` the growth was 83.3% (inactive).
`O=C(C(=O)N1CCOCC1)c1ccc(OC2OC(CO)C(O)C(O)C2O)cc1` (centres undefined) was tested, and the growth was 105% (inactive).
`ClC1C2CC(c3ccccc32)C1Cl` (centres undefined) was tested, and the growth was 106% (inactive).
For `CN(C)c1nc(N)nc(Cn2c(-c3nonc3N)nc3ccccc32)n1`, the growth was 90.1% (inactive).
For `Cc1nn(-c2ccc(Cl)cc2)c2nc3c(nc12)c(=O)oc1ccccc13`, the growth was 93.9% (inactive).
`Cn1cc(-c2nc(-c3c[nH]c4ncc(F)cc34)cs2)c2cccnc21` was tested, and the growth was 98.6% (inactive).
With `Cc1ccc(C(O)C2=CC(=O)c3ccccc3C2=O)cc1` (centres undefined) the growth was 96% (inactive).
For `NC(N)=N/N=C(/c1ccccc1)c1ccc(Cl)cc1`, the growth was 70.8% (inactive).
In the case of `O=C(C(=O)N1CCCCC1)c1ccc(OC2OC(CO)C(O)C(O)C2O)cc1` (centres undefined), the growth was 96.4% (inactive).
With `COc1cc2c(cc1OC)C1CCN3C(=O)CCC3N1CC2` (centres undefined) the growth was 112% (inactive).
With `NNC(=O)C1CC2c3ccccc3C1c1ccccc12` (centres undefined) the growth was 110% (inactive).
In the case of `Nc1nc(Cl)c2[nH]cnc2n1`, the growth was 97.6% (inactive).
With `O=C(Nc1ccccc1Cl)c1cnc2ccc(C3CCNCC3)cn12` the growth was 88.4% (inactive).
In the case of `CC(C)[C@]12O[C@H]1[C@@H]1O[C@]13[C@]1(O[C@H]1C[C@H]1C4=C(CC[C@@]13C)C(=O)OC4)[C@@H]2OC(=O)CN(C)C`, the growth was 15.4% (inactive).
`O=NC1CC=CCC1c1ccccc1` (centres undefined) was tested, and the growth was 105% (inactive).
`O=C1C2C3C=CC(O3)C2C(=O)N1Nc1ccccc1` (centres undefined) was tested, and the growth was 109% (inactive).
With `COc1ccc(-c2c3c(nn2-c2ccc(N)cc2)CCc2cnoc2-3)cc1OC` the growth was 89.1% (inactive).
With `Cn1c(N)c(N=O)c(=O)[nH]c1=O` the growth was 95.9% (inactive).
In the case of `O=C(CSCC(=O)N/N=C/c1ccccc1O)N/N=C\c1ccccc1O`, the growth was 26.8% (inactive).
In the case of `Oc1ccc(Cc2ccc(O)c(C3CC(c4ccc(Cl)cc4)=NN3)c2)cc1C1CC(c2ccc(Cl)cc2)=NN1` (centres undefined), the growth was 12.7% (inactive).
For `CSc1nc2c(c(=O)n1C)C(c1ccccc1)C1=C(N2)/C(=C/c2ccccc2)CCC1` (centres undefined), the growth was 48.8% (inactive).
In the case of `CC(C)[C@H]1CC[C@H]2[C@@H](CC[C@H]3[C@](C)(CN)CCC[C@]23C)C1`, the growth was 6.81% (active).
`COc1ccc(OC)c(/C=C/c2nc(=S)n(-c3ccc(Cl)cc3)[nH]2)c1` was tested, and the growth was 53.3% (inactive).
`CC1SC(c2c(Cl)cccc2Cl)N(NC(=O)c2[nH]c3ccc(F)cc3c2-c2ccccc2)C1=O` (centres undefined) was tested, and the growth was 10.7% (inactive).
With `COc1ccc(COC(C)=O)cc1` the growth was 107% (inactive).
For `Clc1ccc(-n2cnc3c(Cl)ncnc32)cc1Cl`, the growth was 78.2% (inactive).
`COc1ccc2[nH]cc(/C=C3/C(=O)Nc4ccc(F)cc43)c2c1` was tested, and the growth was 80.1% (inactive).
With `O=C(CSc1nc2c(n1Nc1ccccc1)-c1ccccc1SC2)Nc1nc(-c2ccc(Cl)cc2)cs1` the growth was 34.4% (inactive).
For `COc1cc(C2NC(c3ccc(Cl)cc3)C(C)C(=NC(=O)c3cnccn3)C2C)cc(OC)c1OC` (centres undefined), the growth was 77.9% (inactive).
`O=C(c1ccccc1)c1ccccc1Cl` was tested, and the growth was 99% (inactive).
`Nc1nonc1-c1nc2ccccc2n1CC(=O)Nc1ccc2c(c1)COC2=O` was tested, and the growth was 94.4% (inactive).
`COc1ccc(/C=C(\C#N)c2ccccc2)cc1` was tested, and the growth was 81.4% (inactive).
With `Cn1cc(-c2csc(-c3cn(C)c4ncccc34)n2)c2cc(Br)cnc21` the growth was 87.9% (inactive).
`CC(c1cc(Cl)ccc1O)c1cc(Cl)ccc1O` was tested, and the growth was 19.2% (inactive).
In the case of `O=C1c2nsnc2C(=O)c2c(F)c(F)c(F)c(F)c21`, the growth was -76.3% (active).
In the case of `CCOC(=O)/C(=C/c1ccccc1)C(=O)c1ccccc1`, the growth was 68.1% (inactive).
With `COc1ccc(C2=NNC(c3cc(Cc4ccc(O)c(C5CC(c6ccc(OC)cc6)=NN5)c4)ccc3O)C2)cc1` (centres undefined) the growth was 24.8% (inactive).
